{"source": "PubChem BioAssay (NCI)", "note": "Values joined by “and” are separate entries in the source; they are usually repeats but may differ in a detail not shown here. Equal entries are not always repeated. About 83,000 compounds went through this panel and 20% of them were active in at least one assay; those are over-represented in the sample as a whole.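 Testing used 96-well plates and a 48-hour single-concentration exposure. Example: -40 means 40% of the starting cells died.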 Active and inactive are the calls of the source."}
{"tested_on": "KM12 colon", "test": "NCI-60 one-dose screen, 48 h (100 = growth as untreated, 0 = no growth, -100 = all killed)", "conditions": "10 µM", "experimental": "(§1) Growth inhibition of the KM12 human tumor cell line is measured as a screen for anti-cancer activity. Cells are grown in 96 well plates and exposed to the test compound for 48 hours. Compounds are tested at a single concentration, which is 10^-5 M for most compounds. The reported endpoint is percent growth (GI% or GIPRCNT), where numbers from 0 - 100% represent growth inhibition, and numbers from -100% - 0 represent cell death. For example, a value of 40 represents 60% growth inhibition. A value of 0 means no net growth occurred over the course of the experiment. A value of -40 indicates 40% of cells at the beginning of the experiment died by the end of the experiment. A value of -100 means all cells are dead at the end of the experiment.\n(§2) NCI-60 Human Tumor Cell Lines Screen was performed using the standard one-dose NCI protocol, which is described in more detail at https://dtp.cancer.gov/discovery_development/nci-60/default.htm.\n(§3) Compounds with GIPRCNT values below 10 were considered active. Activity score was based on GIPRCNT using the following formula: […]\n(§4) Score is 0 for GIPRCNT values of 100 or above, 50 for GIPRCNT values of 0, and 100 for GIPRCNT values of -100."}
{"smiles": "O=c1ccn2c(n1)OC1CC2OC1COC(c1ccccc1)(c1ccccc1)c1ccccc1", "note": "(stereo not given)", "growth": "117% (inactive)"}
{"tested_on": "KM12 colon", "test": "NCI-60 one-dose screen, 48 h (100 = growth as untreated, 0 = no growth, -100 = all killed)", "conditions": "10 µM unless noted", "experimental": "as §1, §2, §3, §4"}
{"smiles": "CSc1nc(N)c(N)c(N)n1", "growth": "104% (inactive)"}
{"smiles": "COc1ccccc1OCC(O)CO", "note": "(stereo not given)", "growth": "98% (inactive) and 108% (inactive)"}
{"smiles": "CC1(CO)CCCC1NCCNC1CCCC1(C)CO", "note": "(stereo not given)", "growth": "122% (inactive) and 100% (inactive)"}
{"smiles": "N#CC(=S)Nc1ccc(Cl)c(Cl)c1", "growth": "2.62% (active)"}
{"smiles": "Nc1ccccc1SC1CC(=O)N(c2ccc(I)cc2)C1=O", "note": "(stereo not given)", "growth": "79.1% (inactive)"}
{"smiles": "N=C(N)N1CCc2ccccc2C1", "growth": "92.6% (inactive) and 94% (inactive)"}
{"smiles": "CC(=O)Oc1cc(C(C)C)c(OCCN(C)C)cc1C", "growth": "102% (inactive) and 110% (inactive)"}
{"smiles": "COc1ccc([N+](=O)[O-])cc1OC", "growth": "109% (inactive) and 120% (inactive)"}
{"smiles": "CC(O)CCNC(c1ccccc1)C(O)c1ccccc1", "note": "(stereo not given)", "growth": "114% (inactive)"}
{"smiles": "Cc1ccc(C(=O)c2ccc(C)cc2)cc1", "growth": "102% (inactive) and 108% (inactive)"}
{"smiles": "CCOC(=N)c1ccc(C(=N)OCC)cc1", "growth": "105% (inactive)"}
{"smiles": "CCN(CC)Cc1cc2[nH]c3c4ccc(Cl)cc4ncc3c2cc1OC", "growth": "2.32% (active) and 42.7% (inactive)"}
{"smiles": "Cc1cc(O)c(C(C)C)cc1N=O", "growth": "109% (inactive) and 110% (inactive)"}
{"smiles": "Oc1cccnc1CN1CCOCC1", "growth": "112% (inactive) and 108% (inactive)"}
{"smiles": "COCCNC(C)=O", "growth": "103% (inactive)"}
{"smiles": "CC(=O)C[n+]1ccccc1Sc1ccc(Cl)cc1", "growth": "79.2% (inactive)"}
{"smiles": "O=C1C=CC(n2cc(F)c(=O)[nH]c2=O)O1", "note": "(stereo not given)", "growth": "51.6% (inactive)"}
{"smiles": "Cc1c(O)nc(N)[nH]c1=O", "growth": "106% (inactive)"}
{"smiles": "COC(=O)CCOc1ccccc1", "growth": "102% (inactive)"}
{"smiles": "CC1CCC(=O)N1c1ccc(N)cc1", "note": "(stereo not given)", "growth": "102% (inactive)"}
{"smiles": "NC1=NC(c2ccccc2)N=C(Nc2ccccc2)N1", "note": "(stereo not given)", "growth": "26.1% (inactive) and 51.7% (inactive)"}
{"smiles": "Nc1c(Cl)cc2c(c1Br)C(=O)c1ccccc1C2=O", "growth": "106% (inactive)"}
{"smiles": "CC1(C)OC(=O)C(=Cc2ccc(C#N)cc2)C(=O)O1", "growth": "105% (inactive) and 115% (inactive)"}
{"smiles": "O=C(/C=C/C=C/c1ccc2c(c1)OCO2)N1CCCCC1", "growth": "98.2% (inactive) and 95% (inactive)"}
{"smiles": "N#CC1c2ccccc2C=CN1C(=O)c1ccccc1", "note": "(stereo not given)", "growth": "107% (inactive) and 91.5% (inactive)"}
{"smiles": "CN(C=O)c1ccccc1", "growth": "110% (inactive)"}
{"smiles": "COC(=O)c1nc(=S)[nH]c(C(=O)OC)c1C(=O)c1ccc(OC)cc1", "growth": "103% (inactive)"}
{"smiles": "N=c1sc2ccccc2n1CC(=O)O", "growth": "106% (inactive)"}
{"smiles": "CCOC(=O)c1csc(N)n1", "growth": "110% (inactive) and 108% (inactive)"}
{"smiles": "ON=C(C1CCCCC1)C1CCCCC1", "growth": "95.5% (inactive)"}
{"smiles": "CC(C)(C(=O)c1cccnc1)c1cccnc1", "growth": "101% (inactive) and 113% (inactive)"}
{"smiles": "CS(=O)(=O)c1nsc(N)n1", "growth": "105% (inactive)"}
{"smiles": "Nc1ccc(O)c(C(=O)O)c1", "growth": "101% (inactive) and 107% (inactive) and 91.5% (inactive)"}
{"smiles": "O=C(O)c1cccc(Br)c1", "growth": "101% (inactive) and 106% (inactive)"}
{"smiles": "CCN(CC)CCO/N=C1\\CC(c2ccc(OC)c(OC)c2)Oc2ccccc21", "note": "(stereo not given)", "growth": "103% (inactive)"}
{"smiles": "O=C1CCC(=O)N1CC1CC2CCC1C2", "note": "(stereo not given)", "growth": "107% (inactive) and 100% (inactive)"}
{"smiles": "CCOC(=O)NC(N)=O", "growth": "112% (inactive)"}
{"smiles": "CC(C)=NOC(C)C(=O)O", "note": "(stereo not given)", "growth": "114% (inactive)"}
{"tested_on": "KM12 colon", "test": "NCI-60 one-dose screen, 48 h (100 = growth as untreated, 0 = no growth, -100 = all killed)", "conditions": "100 µM", "experimental": "as §1, §2, §3, §4"}
{"smiles": "O=c1ccn2c(n1)OC1CC2OC1COC(c1ccccc1)(c1ccccc1)c1ccccc1", "note": "(stereo not given)", "growth": "96.3% (inactive)"}
